Compounds with a hit are over-represented: about 4.7% of the library has one in this group of screens.
D1 potentiator: enhances dopamine response at the human D1 receptor; P21728; HEK293 TREx D1 cells, calcium flux, dopamine EC20 potentiation; potentiation, % at 10 µM; actives 0.036% (n = 360,000); in the data active = potentiation above about 30%
D1 ag: activates the human D1 dopamine receptor | activation, % at 2 µM | AID 504660 | actives 1% (n = 360,000) | HEK293 T-REx D1 cells, calcium flux, agonist mode
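Agonism was scored from calcium flux recorded over 180 s (1 read/s) after pintool compound addition, following a 10-cycle baseline. Cells were inducible force-coupled HEK293 TREx D1, plated overnight at 30 C and loaded with no-wash calcium dye.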
TRHR enhancer: allosterically enhances the human TRH receptor. actives 0.66% (n = 360,000). TRHR cells, fluo-8 calcium fluorescence, EC20 TRH enhancement. enhancement, % at 2 µM. P34981; in the data active = enhancement above about 30%
Target sequence (P34981 whole entry, looked up): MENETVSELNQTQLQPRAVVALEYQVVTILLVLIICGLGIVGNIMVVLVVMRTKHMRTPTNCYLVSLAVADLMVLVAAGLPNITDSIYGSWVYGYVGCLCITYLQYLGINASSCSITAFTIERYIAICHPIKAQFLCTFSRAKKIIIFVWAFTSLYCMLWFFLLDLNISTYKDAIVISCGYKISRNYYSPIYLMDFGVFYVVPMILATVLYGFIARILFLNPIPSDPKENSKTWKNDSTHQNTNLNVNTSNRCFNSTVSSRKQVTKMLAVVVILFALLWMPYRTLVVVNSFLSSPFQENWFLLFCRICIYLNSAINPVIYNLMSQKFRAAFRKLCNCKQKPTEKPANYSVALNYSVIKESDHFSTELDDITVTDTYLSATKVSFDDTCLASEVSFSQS
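Enhancer read-out: after compound pinning and an initial kinetic agonist-mode read, an EC20 of TRH (10 nM final) was injected and fluo-8 calcium signal (Ex 480/Em 530) followed at 1 s/cycle for 100 cycles in TRHR-expressing cells.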
D1 antagonist: blocks dopamine activation of the human D1 receptor; actives 3.2% (n = 360,000); activity change, negative = inhibition, % at 10 µM; HEK293 TREx D1 cells, calcium flux, dopamine EC80; hits give low values; P21728; AID 504652; in the data active = activity change below about -30%
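Calcium flux readout: force-coupled, inducible Hek293 Trex D1 line, cells induced overnight at 30 C with tetracycline, dye-loaded 30–90 min at RT. Antagonism scored against EC80 dopamine challenge given 180 s after compound.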
TRHR agonist: activates the human TRH receptor; TRHR cells, calcium flux fluo-8, FDSS agonist mode; activation, % at 2 µM; actives 0.18% (n = 360,000); AID 493084
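Agonist-mode FDSS calcium read (Ex 480/Em 530, 1 s cycles) in 1536-well TRHR cells with fluo-8 dye, after 10-cycle baseline and 23 nL compound addition; TRH at EC20 (10 nM final) added afterwards for the enhancer phase.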
Of the large screens only hits and unclear results are named; the others gave an inactive call. Cut-off read from the data, not from the text of the source, unless noted: active = activation above about 30%; inactive = the rest.

Cc1c(Cl)cccc1NC(=S)N1CCN(c2ccccn2)CC1	none
CCOC(=O)c1cc(OC(=O)c2cccc(F)c2)n(-c2ccccc2)n1	none
O=C(N/N=C/c1ccc(O)cc1O)c1ccncc1	none
Cc1cccc(N2CCN(c3nc4ccccc4c(=O)n3-c3ccc(Cl)cc3)CC2)c1C	none
N#CC1=C2N=C(N)c3ccccc3N2C2=C(C(=O)CCC2)C1c1ccccc1F (stereo not given)	none
CN(C)c1ccc(P(=O)(OCc2ccccc2)C(O)c2cccnc2)cc1 (stereo not given)	none
O=C(N/N=C/c1c[nH]c2ccc(Br)cc12)c1ccccn1	D1 antagonist -47
Cc1ccsc1CN(C)CC(=O)NCC(=O)Nc1ccc(F)cc1	none
CN(Cc1ccccc1)C(=O)C1CCC(CNS(=O)(=O)c2ccc3c(c2)CCCC(=O)N3)CC1 (stereo not given)	none
CC(=O)N1CCCc2cc(S(=O)(=O)NCc3ccc(N(C)C)cc3)ccc21	none
O=C(NCCN1CCCCC1)c1ccc(Cn2c(SCc3ccc(F)cc3)nc3cccnc32)cc1	D1 antagonist -32
O=C1CC(NCc2ccc3c(c2)OCO3)C(=O)N1CCc1ccccc1 (stereo not given)	none
Cc1nn2c(-c3cccnc3)ccnc2c1-c1ccccc1	D1 antagonist -44
Cc1cc(=O)[nH]c(-n2[nH]c(C)cc2=O)n1	none
O=C(c1ccc([N+](=O)[O-])cc1)N(Cc1cccs1)C1CCS(=O)(=O)C1 (stereo not given)	none
Cc1cccc(-c2nn(-c3ccccc3)cc2C(=O)N(C)CC(=O)Nc2ccc(N3CCOCC3)cc2)c1	D1 antagonist -71
Cc1oc(C)c2c(=O)ccc3c(c12)OC(N)=C(C#N)C3c1ccc(F)cc1 (stereo not given)	D1 ag 37
Cc1cccc(OCC(=O)Nc2ccccc2C(=O)OCc2cc(=O)n3ccsc3n2)c1	none
O=C(COc1cc(Cl)c(Cl)cc1Cl)Nc1ccncc1	D1 antagonist -30
O=C(O)c1cc(-c2ccc(/C=C3\NC(=O)N(c4ccccc4)C3=O)o2)ccc1Cl	none
Cc1nnc2ccc(-c3cccc(NS(=O)(=O)c4ccccc4Cl)c3)nn12	TRHR enhancer 36
Cn1c(=O)c2c(ncn2CC(=O)Nc2cccc(Cl)c2Cl)n(C)c1=O	none
COc1cc(OC)c2c(-c3ccccc3)cc(=O)oc2c1C(CCN1CCN(c2ccccc2)CC1)c1ccc(N(C)C)cc1 (stereo not given)	D1 antagonist -32.4
COc1ccc2oc(C(=O)Nc3nc(-c4ccccn4)cs3)c(C)c2c1	none
CCOCCCNC(=O)CSc1nnc(-c2ccc(S(=O)(=O)N3CCCC3)cc2)n1C	none
COc1cccc(Nc2ccc(-n3ccnc3)nn2)c1	D1 antagonist -66.5
CC(=O)Nc1ccc(NC(=O)C2CCCCN2S(=O)(=O)c2ccc(C(C)(C)C)cc2)cc1 (stereo not given)	none
COc1ccc(-n2c(=O)c3c4c(sc3n(Cc3ccc(F)cc3)c2=O)CN(C(C)=O)CC4)c(OC)c1	none
Cc1ccc(-c2c(C#N)c(N)nc3c2CCCCC3)o1	D1 antagonist -48
COc1cccc(OCC(=O)NNC(=O)c2ccc3ccccc3c2O)c1	D1 antagonist -37
Cc1cn2c(=O)cc(COC(=O)c3ccccc3F)nc2s1	none
COc1ccc(NS(=O)(=O)c2ccc(N3CCCC3)c(N)c2)cc1	D1 ag 38
CC(=O)N1CCCc2cc(S(=O)(=O)NCc3ccc(C)cc3)ccc21	D1 antagonist -37
CCn1nc(C)cc1C(=O)N1CCCC(C(=O)c2ccc(Oc3ccccc3)cc2)C1 (stereo not given)	D1 antagonist -35
O=C(CSc1nnc(C2CC2)n1-c1ccccc1)N1CCNC1=O	none
O=C(CSc1nnc(CNC(=O)c2c(F)cccc2F)o1)NCc1ccco1	none
CC1C(=O)N2CCCc3cc(S(=O)(=O)N4CCN(c5cccc(Cl)c5)CC4)cc1c32 (stereo not given)	none
Cc1ccc(S(=O)(=O)CCC(=O)N(C)C2CCCCC2)cc1	D1 antagonist -42
O=C(Cc1ccccc1)Nc1ccnn1C1CCN(Cc2ccc(CO)o2)CC1	none
CCCCCC(=O)N/N=C/c1cccs1	D1 antagonist -47
CC(CCc1ccccc1)NC(=O)/C=C/c1ccc(Cl)cc1 (stereo not given)	D1 antagonist -86
COc1ccccc1N1CCN(C(=O)c2ccc3[nH]c4c(c3c2)CC(C)CC4)CC1 (stereo not given)	D1 antagonist -57.4
COc1ccc(C(=O)N/C(=C\c2cn(C)c3ccccc23)C(=O)NCCN2CCOCC2)cc1OC	none
Cc1cc(C(=O)N2CCN(Cc3ccccc3)CC2)ccc1[N+](=O)[O-]	none
Cc1ccc(NC(=O)C(=S)NCc2ccco2)cc1	none
CN1CCCCC1CCN1c2ccccc2Sc2ccc(S(C)=O)cc21 (stereo not given)	D1 antagonist -84
COc1ccc(C(=O)NCCS(=O)(=O)NCc2ccc(F)cc2)cc1	D1 antagonist -31
O=C(CCCc1ccccc1)Nc1ccnn1C1CCN(Cc2ccc(CO)o2)CC1	D1 antagonist -34
COc1ccc(OC)c2c1CCC2=O	D1 antagonist -65
CC(Sc1ccc(Cl)cc1)C(=O)Nc1ccc(S(=O)(=O)N2CCOCC2)cc1 (stereo not given)	D1 ag 56
O=C(Cn1c(=O)n(-c2ccc(F)cc2)c(=O)c2sc3ccccc3c21)N1CCCC1	none
CC(C)(C)N(NC(=O)Nc1ccc(Cl)c(Cl)c1)C(=O)c1ccccc1	D1 ag 33
CCS(=O)(=O)N1CCC2(CC1)OC(=O)C(C)=C2C(=O)NCc1ccccc1C	D1 antagonist -54
O=C(NCc1ccccn1)c1cc(-c2ccccc2Cl)nc2ccccc12	D1 antagonist -32
Cc1ccc(OCc2nc3ccccc3n2Cc2ccccc2Cl)cc1	none
Cc1cccc(C(=O)Nc2ccc(C(=O)N/N=C/c3ccc(C)o3)cc2)c1	D1 antagonist -48
Cc1cc(C)cc(NC(=O)C(=O)NCC(c2cccnc2)N2CCOCC2)c1 (stereo not given)	none
COc1ccc(CCNC(=O)C(=O)Nc2ccc(C)c(C)c2)cc1	TRHR enhancer 32
COc1ccccc1NC(=O)CSc1nccn1Cc1ccccc1	none
COCCNC(=O)CN1C(=O)COc2ccc(S(=O)(=O)N3CCCC3)cc21	TRHR enhancer 33
C/C(=N\NC(=O)CNc1ccc(F)cc1)c1cc2ccccc2o1	D1 antagonist -40
CCCCNc1ncnc2c1nnn2C	none (no result: D1 antagonist)
CC(=O)C1=C(C)Nc2ncnn2C1c1cccc(OCc2ccccc2)c1 (stereo not given)	D1 antagonist -31

Compound activity as filed in PubChem.
